Experimental data taken from publication PMC5540273 (PLoS ONE, 2017).
Where two headings read alike, the source gives them in different places.

Columns and labels:
AAK1 = details: n = 1
ABL1-nonphosphorylated = details: concentration: 1 μM, replicates: in singlicate; n = 1
ABL1-phosphorylated = details: concentration: 1 μM, replicates: in singlicate; n = 1
ABL2 = details: concentration: 1 μM, replicates: in singlicate; n = 1
ACVR1B = details: concentration: 1 μM, replicates: in singlicate; n = 1
ACVR1 = details: concentration: 1 μM, replicates: in singlicate; n = 1
ACVR2A = details: concentration: 1 μM, replicates: in singlicate; n = 1
ACVR2B = details: concentration: 1 μM, replicates: in singlicate; n = 1
ACVRL1 = details: concentration: 1 μM, replicates: in singlicate; n = 1
ADCK3 = system: T1, ADCK3; details: concentration: 1 μM, replicates: in singlicate; n = 1
T1 construct: gene CABC1

ADCK4 = details: concentration: 1 μM, replicates: in singlicate; n = 1
AKT1 = details: concentration: 1 μM, replicates: in singlicate; n = 1
AKT2 = details: concentration: 1 μM, replicates: in singlicate; n = 1
AKT3 = details: concentration: 1 μM, replicates: in singlicate; n = 1
ALK = details: concentration: 1 μM, replicates: in singlicate; n = 1
AMPK-alpha1 = system: T2, AMPK-alpha1; details: concentration: 1 μM, replicates: in singlicate; n = 1
T2 construct: gene PRKAA1

AMPK-alpha2 = system: T3, AMPK-alpha2; details: concentration: 1 μM, replicates: in singlicate; n = 1
T3 construct: gene PRKAA2

ANKK1 = details: concentration: 1 μM, replicates: in singlicate; n = 1
ARK5 = system: T4, ARK5; details: concentration: 1 μM, replicates: in singlicate; n = 1
T4 construct: gene NUAK1

ASK1 = system: T5, ASK1; details: concentration: 1 μM, replicates: in singlicate; n = 1
T5 construct: gene MAP3K5

[1] = concentration: 1 μM, replicates: in singlicate
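Note: KINOMEscan kinase panel screen.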

For `Cl.NC(=O)c1cccc(Nc2nccc(Nc3ccc(Oc4c(Cl)cccc4Cl)c(Cl)c3)n2)c1` [GW659009], which “%Inh” value (AAK1; [1]) is on record?
The value was 15%.

What about the “%Inh” value (ABL1-nonphosphorylated) of the same compound?
Its value is 67%.

What about the “%Inh” value (ABL1-phosphorylated) of the same compound?
The value was 0%.

What about the “%Inh” value (ABL2) of the same compound?
The value was 85%.

And the “%Inh” value (ACVR1B)?
The value was 100%.

And the “%Inh” value (ACVR1)?
Its value is 0%.

And the “%Inh” value (ACVR2A)?
The value was 0%.

What about the “%Inh” value (ACVR2B) of the same compound?
Its value is 0%.

What about the “%Inh” value (ACVRL1) of the same compound?
The value was 7%.

And the “%Inh” value (ADCK3)?
Its value is 0%.

What about the “%Inh” value (ADCK4) of the same compound?
Its value is 14%.

What about the “%Inh” value (AKT1) of the same compound?
The value was 0%.

And the “%Inh” value (AKT2)?
Its value is 0%.

What about the “%Inh” value (AKT3) of the same compound?
Its value is 0%.

And the “%Inh” value (ALK)?
Its value is 3%.

And the “%Inh” value (AMPK-alpha1)?
The value was 0%.

What about the “%Inh” value (AMPK-alpha2) of the same compound?
The value was 0%.

What about the “%Inh” value (ANKK1) of the same compound?
Its value is 3%.

And the “%Inh” value (ARK5)?
Its value is 0%.

What about the “%Inh” value (ASK1) of the same compound?
Its value is 0%.

Which results are given for `Fc1ccc(-c2ncn(C3CCNCC3)c2-c2ccnc(Oc3ccc(-c4ccccc4)cc3)n2)cc1` [SB-245391]?
%Inh (AAK1; [1]): 14%; %Inh (ABL1-nonphosphorylated): 1%; %Inh (ABL1-phosphorylated): 16%; %Inh (ABL2): 1%; %Inh (ACVR1B): 72%; %Inh (ACVR1): 0%; %Inh (ACVR2A): 19%; %Inh (ACVR2B): 0%; %Inh (ACVRL1): 19%; %Inh (ADCK3): 0%; %Inh (ADCK4): 0%; %Inh (AKT1): 20%; %Inh (AKT2): 31%; %Inh (AKT3): 15%; %Inh (ALK): 39%; %Inh (AMPK-alpha1): 7%; %Inh (AMPK-alpha2): 20%; %Inh (ANKK1): 7%; %Inh (ARK5): 1%; %Inh (ASK1): 23%

What does the source list for `Cc1ccc(C(=O)N2CC[C@@H](O)C2)cc1-n1c(C)cc(OCc2ccc(F)cc2F)c(Br)c1=O`?
%Inh (AAK1; [1]): 0%; %Inh (ABL1-nonphosphorylated): 92.1%; %Inh (ABL1-phosphorylated): 90.5%; %Inh (ABL2): 72%; %Inh (ACVR1B): 12%; %Inh (ACVR1): 0%; %Inh (ACVR2A): 31%; %Inh (ACVR2B): 0%; %Inh (ACVRL1): 0%; %Inh (ADCK3): 0%; %Inh (ADCK4): 66%; %Inh (AKT1): 0%; %Inh (AKT2): 0%; %Inh (AKT3): 0%; %Inh (ALK): 0%; %Inh (AMPK-alpha1): 2%; %Inh (AMPK-alpha2): 0%; %Inh (ANKK1): 0%; %Inh (ARK5): 0%; %Inh (ASK1): 0%

How did the “%Inh” value (AAK1; [1]) turn out when `Nc1n[nH]c2cnc(-c3ccccc3)cc12` [SB-642124] was run?
The value was 37%.

And the “%Inh” value (ABL1-nonphosphorylated)?
Its value is 0%.

And the “%Inh” value (ABL1-phosphorylated)?
The value was 0%.

What about the “%Inh” value (ABL2) of the same compound?
Its value is 16%.

And the “%Inh” value (ACVR1B)?
Its value is 0%.

And the “%Inh” value (ACVR1)?
The value was 41%.

What about the “%Inh” value (ACVR2A) of the same compound?
Its value is 0%.

What about the “%Inh” value (ACVR2B) of the same compound?
The value was 13%.

What about the “%Inh” value (ACVRL1) of the same compound?
Its value is 0%.

What about the “%Inh” value (ADCK3) of the same compound?
Its value is 19%.

And the “%Inh” value (ADCK4)?
Its value is 24%.

And the “%Inh” value (AKT1)?
Its value is 0%.

What about the “%Inh” value (AKT2) of the same compound?
The value was 8%.

And the “%Inh” value (AKT3)?
The value was 0%.

What about the “%Inh” value (ALK) of the same compound?
The value was 30%.

What about the “%Inh” value (AMPK-alpha1) of the same compound?
Its value is 0%.

What about the “%Inh” value (AMPK-alpha2) of the same compound?
Its value is 30%.

And the “%Inh” value (ANKK1)?
The value was 23%.

What about the “%Inh” value (ARK5) of the same compound?
The value was 0%.

And the “%Inh” value (ASK1)?
The value was 6%.

How did the “%Inh” value (AAK1; [1]) turn out when `Cl.c1ccc(-c2ccc3c(Nc4ccc5[nH]ncc5c4)ccnc3c2)nc1` [GW440137] was run?
The value was 18%.

And the “%Inh” value (ABL1-nonphosphorylated)?
The value was 63%.

What about the “%Inh” value (ABL1-phosphorylated) of the same compound?
The value was 73%.

What about the “%Inh” value (ABL2) of the same compound?
Its value is 28%.

What about the “%Inh” value (ACVR1B) of the same compound?
Its value is 1%.

And the “%Inh” value (ACVR1)?
The value was 71%.

And the “%Inh” value (ACVR2A)?
Its value is 57%.

And the “%Inh” value (ACVR2B)?
The value was 94.6%.

What about the “%Inh” value (ACVRL1) of the same compound?
Its value is 19%.

And the “%Inh” value (ADCK3)?
The value was 3%.

What about the “%Inh” value (ADCK4) of the same compound?
The value was 38%.

And the “%Inh” value (AKT1)?
The value was 0%.

What about the “%Inh” value (AKT2) of the same compound?
The value was 0%.

What about the “%Inh” value (AKT3) of the same compound?
Its value is 0%.

What about the “%Inh” value (ALK) of the same compound?
Its value is 31%.

What about the “%Inh” value (AMPK-alpha1) of the same compound?
Its value is 0%.

And the “%Inh” value (AMPK-alpha2)?
The value was 0%.

And the “%Inh” value (ANKK1)?
Its value is 14%.

What about the “%Inh” value (ARK5) of the same compound?
Its value is 11%.

What about the “%Inh” value (ASK1) of the same compound?
Its value is 0%.

Which results are given for `C[C@@H](Oc1cc(-n2cnc3cc(-c4ccnc(NCCS(C)(=O)=O)c4)ccc32)sc1C(N)=O)c1ccccc1Cl` [GSK907232]?
%Inh (AAK1; [1]): 73%; %Inh (ABL1-nonphosphorylated): 0%; %Inh (ABL1-phosphorylated): 0%; %Inh (ABL2): 30%; %Inh (ACVR1B): 0%; %Inh (ACVR1): 10%; %Inh (ACVR2A): 0%; %Inh (ACVR2B): 3%; %Inh (ACVRL1): 0%; %Inh (ADCK3): 25%; %Inh (ADCK4): 10%; %Inh (AKT1): 0%; %Inh (AKT2): 16%; %Inh (AKT3): 0%; %Inh (ALK): 18%; %Inh (AMPK-alpha1): 0%; %Inh (AMPK-alpha2): 0%; %Inh (ANKK1): 0%; %Inh (ARK5): 84%; %Inh (ASK1): 0%

Which “%Inh” value (AAK1; 1 µM) does the source give for `Cc1cccc(Nc2nc(N[C@H]3CCNC3)ncc2C(N)=O)c1.Cl` [GSK2197149] here?
The value was 75%.

What about the “%Inh” value (ABL1-nonphosphorylated) of the same compound?
The value was 40%.

What about the “%Inh” value (ABL1-phosphorylated) of the same compound?
The value was 66%.

What about the “%Inh” value (ABL2) of the same compound?
The value was 25%.

And the “%Inh” value (ACVR1B)?
The value was 0%.

What about the “%Inh” value (ACVR1) of the same compound?
Its value is 0%.

And the “%Inh” value (ACVR2A)?
Its value is 2%.

What about the “%Inh” value (ACVR2B) of the same compound?
The value was 7%.

And the “%Inh” value (ACVRL1)?
Its value is 0%.

And the “%Inh” value (ADCK3)?
The value was 28%.

And the “%Inh” value (ADCK4)?
The value was 0%.

And the “%Inh” value (AKT1)?
The value was 0%.

What about the “%Inh” value (AKT2) of the same compound?
The value was 7%.

And the “%Inh” value (AKT3)?
Its value is 0%.

What about the “%Inh” value (ALK) of the same compound?
The value was 47%.

And the “%Inh” value (AMPK-alpha1)?
The value was 22%.

What about the “%Inh” value (AMPK-alpha2) of the same compound?
Its value is 33%.

And the “%Inh” value (ANKK1)?
Its value is 79%.

And the “%Inh” value (ARK5)?
Its value is 34%.

What about the “%Inh” value (ASK1) of the same compound?
Its value is 0%.

`O=C(NC1CCN(c2ccnc(Nc3ccc(F)cc3)n2)C1)c1cc2ccccc2s1` (stereo not shown) [GSK1379716] was tested. Which “%Inh” value (AAK1; [1]) did it give?
The value was 7%.

And the “%Inh” value (ABL1-nonphosphorylated)?
Its value is 0%.

What about the “%Inh” value (ABL1-phosphorylated) of the same compound?
Its value is 0%.

And the “%Inh” value (ABL2)?
The value was 21%.

What about the “%Inh” value (ACVR1B) of the same compound?
Its value is 0%.

And the “%Inh” value (ACVR1)?
The value was 0%.

And the “%Inh” value (ACVR2A)?
Its value is 0%.

What about the “%Inh” value (ACVR2B) of the same compound?
Its value is 5%.

And the “%Inh” value (ACVRL1)?
Its value is 11%.

And the “%Inh” value (ADCK3)?
Its value is 24%.

And the “%Inh” value (ADCK4)?
The value was 61%.

And the “%Inh” value (AKT1)?
Its value is 0%.

What about the “%Inh” value (AKT2) of the same compound?
Its value is 16%.

And the “%Inh” value (AKT3)?
The value was 0%.

What about the “%Inh” value (ALK) of the same compound?
Its value is 3%.

What about the “%Inh” value (AMPK-alpha1) of the same compound?
The value was 7%.

What about the “%Inh” value (AMPK-alpha2) of the same compound?
Its value is 20%.

And the “%Inh” value (ANKK1)?
Its value is 0%.

And the “%Inh” value (ARK5)?
The value was 21%.

What about the “%Inh” value (ASK1) of the same compound?
Its value is 14%.
